# In PubChem BioAssay AID686978 (National Center for Advancing Translational Sciences (NCATS), 2013):
# Screen size: about 420,000 compounds; about 64,000 (15%) were called active. About 27% were inconclusive and are not listed. Only a sample is shown. A number with no mark means an inactive call. Calls come from the whole dose curve; as a rule, active = well fitted inhibition curve with a large enough effect; inconclusive = small, poorly fitted or top-dose-only effect; inactive = flat fitted curve, though single readings scatter.
# Experiment: qHTS for Inhibitors of human tyrosyl-DNA phosphodiesterase 1 (TDP1): qHTS in cells in absence of CPT; note: nearly all actives have a fitted effect of over 55% in size
# Conditions: DT40 Tdp1-/- hTDP1 cells, no CPT, ATP luminescence, 48 h; activity change, negative = growth inhibition: at 46.2 µM (top of the series)
# Procedure, shortened: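 Readout: luminescence from CellTiter-Glo after 30 min in the dark at RT. Cells: DT40 Tdp1-/- with stable hTDP1, 400/well. Exposure: compounds alone, ≥48 hr, 37 °C.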
# % is set by controls: 0 for no effect and ±100 for the full control effect; potency is the fitted concentration of half-maximal effect.
Structure (SMILES),"activity change, negative = growth inhibition [%]",Potency
C=CCC(NC(=O)Cc1ccccc1)C(=O)NCCC (configuration not stated),-4.55,–
O=C(CCC(=O)OCc1ccc(Cl)cc1)Nc1ccccc1,-0.379,–
COc1ccccc1-n1nnnc1S(=O)(=O)Cc1ccc(Cl)cc1,–,6.51 µM (active)
COC1=C/C(=C/c2c(N)n3nc(CC(=O)N4CCOCC4)sc3nc2=O)C=CC1=O,-9.01,–
CCSc1ccccc1C(=O)NCc1ccc(OC)cc1,-8.91,–
COc1cccc(CC2(CO)CCCN(Cc3nc(-c4cccs4)oc3C)C2)c1 (configuration not stated),–,20.6 µM (active)
CCn1c(CSc2nc(C)cc(C)n2)nnc1SCC(N)=O,7.59,–
COc1ccccc1NC(=O)CSc1nnc(Cc2cccn2C)n1-c1ccc(F)cc1,-12.2,–
CCc1ccccc1NC(=O)c1cccs1,-14,–
O=C(c1ccc(Cl)c(Cl)c1)N1CCCC1,-8.49,–
CCc1ccccc1NS(=O)(=O)c1ccc2nc(-c3ccccc3)[nH]c2c1,–,9.2 µM (active)
O=C(O)c1cccc(NC(=S)N/N=C/c2c[nH]c3ccccc23)c1,14.2,–
COc1ccc(C#Cc2c(-c3ccc(OC)cc3)oc3ccc(-c4ccc5c(c4)OCO5)cc23)cc1,-5.09,–
COc1cc(OC)c(C(=O)NNC(=O)c2ccc(NS(=O)(=O)c3cccs3)cc2)cc1OC,3.62,–
c1ccc(-n2nnnc2NC2CCCCCC2)cc1,-18.6,–
Cc1n[nH]c(=O)n1-c1ccc(C(C)C)cc1,15.4,–
CCc1nc2ccc(C(=O)N3CCN(c4cc(Cl)ccc4C)CC3)cc2nc1CC,–,18.4 µM (active)
Cc1ccc(Cn2c(=O)n(Cc3nc(-c4ccccc4)no3)c(=O)c3cc4c(cc32)OCO4)cc1,10.7,–
C/C(=N/NC(=O)c1cc(Cl)ccc1O)C12CC3CC(CC(C3)C1)C2,-1.21,–
Cc1occc1-c1nnc(SCC(=O)NC2CCCCC2)o1,-27.7,–
Cc1ccc(S(=O)(=O)N(c2cccc(C)c2)C2CCS(=O)(=O)C2)cc1 (configuration not stated),-4.69,–
Cc1ccc(CNC(=O)c2ccc3c(c2)S(=O)(=O)c2ccccc2C3=O)cc1,6.05,–
O=C(Cn1cnc2ccccc21)N/N=C/c1ccco1,15,–

Structure (SMILES),"activity change, negative = growth inhibition [%]",Potency
Cc1cc(C2=NNC(=Nc3ccc(S(=O)(=O)N4CCOCC4)cc3)SC2)c(C)n1CC1CCCO1 (configuration not stated),–,2.91 µM (active)
COc1ccc(CN2CCC(n3nccc3NC(=O)CCCc3ccccc3)CC2)cc1C,–,29.1 µM (active)
COc1ccc(S(=O)(=O)N2CCC(C(=O)N3CCCC3)CC2)cc1C,-17.4,–
CSc1ccc(/C=N/N2CCN(Cc3ccccc3Cl)CC2)cc1,-23.9,–
O=C(CSc1ncnc2scc(-c3ccccc3)c12)NCc1ccc2c(c1)OCO2,4.66,–
O=C(O)CCCN1C(=O)c2ccccc2Sc2ncccc21,10.6,–
COc1cc(Cl)c(C)cc1NC(=O)CSc1nnc(CN2CCCC2)o1,21.9,–
Cc1coc2c1c(C)cc1oc(=O)c(CC(=O)NCC(=O)N[C@H](C(=O)O)C(C)C)c(C)c12,23.9,–
O=S(=O)(c1ccc(Cl)cc1)c1nc(-c2ccccc2F)oc1NCCN1CCOCC1,-28.5,–
CSC(=S)N/N=C/c1c[nH]c2ccccc12,–,0.92 µM (active)
Cc1cc(C(=O)CC#N)c(C)n1-c1c(C)n(C)n(-c2ccccc2)c1=O,8,–
Cc1cc(=O)cc(C)n1-c1ccc(Cl)c(Cl)c1,2.04,–
CC(=O)N1c2ccccc2CC1C(=O)N1CCN(c2ccc(F)cc2)CC1 (configuration not stated),-10.2,–
O=C(NCc1ccccc1)C1CCN(S(=O)(=O)c2ccc3[nH]c(=O)ccc3c2)CC1,6.07,–
CC1(C)CC(=O)C=C(NCc2ccncc2)C1,2.46,–
CCOC(=O)[C@H]1[C@H]2COc3ccc(OC)cc3[C@@H]2N2C(=O)c3ccc(F)cc3NC(=O)[C@@]12C,-17.3,–
Cc1ccc(C)c(N2CCN(C(=O)CCCCCn3c(=S)[nH]c4ccc(N5CCOCC5)cc4c3=O)CC2)c1,–,2.91 µM (active)
Cc1ccc(CNC(=O)Cn2cnc(S(=O)(=O)N3CCCCC3)c2)o1,-18.7,–
CCOC(=O)C1(Cc2cccc(OC)c2)CCN(C(C)COC)CC1 (configuration not stated),-60.7,–
CC(C)(C)c1cc(=O)n2c(nc3ccccc32)[nH]1,-13.8,–
COc1ccccc1CCNC(=O)CSc1nnc2ccc(-c3cccnc3)nn12,9.51,–
COc1ccc(Cc2nnc(SCC(=O)Nc3ccc(C)c(C)c3)o2)cc1OC,-26.6,–
C/C(CC(=O)Nc1ccc(N(C)C)cc1)=N\NC(=O)c1ccccc1F,6.54,–

Structure (SMILES),"activity change, negative = growth inhibition [%]",Potency
CCC(=O)Nc1ccc(C(=O)Nc2cc(C)on2)cc1,2.69,–
Cc1ccc(NC(=O)NC2CCCCC2)cc1S(=O)(=O)N1CCOCC1,-4.9,–
CC(C)(C)NC(=O)Cn1c(SCC(=O)Nc2nccs2)nc2ccccc21,-4.92,–
COc1ccc(NC(=S)N2N=CCC2c2ccccc2)cc1 (configuration not stated),6.67,–
COC(=O)c1cccc(NC(=O)c2cccc(N3C(=O)CCC3=O)c2)c1,-4.15,–
CC(C)Cc1cc(C(=O)NCCc2ccccc2)no1,-11.1,–
O=C(CCl)Nc1ccc(Sc2ccc(NC(=O)CCl)cc2)cc1,–,5.17 µM (active)
Cc1cccc(N2CCN(S(=O)(=O)c3ccc4[nH]c5c(c4c3)CCCCC5)CC2)c1C,–,4.61 µM (active)
O=C(O)CSCc1nc2ccccc2s1,-6.51,–
O=C(COC(=O)c1ccc2c(c1)OCCO2)NCc1ccccc1Cl,-9.9,–
CN(Cc1cccs1)C(=O)Cc1c[nH]c2ccccc12,-25.8,–
CCOc1ccc(-n2c(SCC(=O)NCc3ccccc3)nc3n[nH]c(C)c3c2=N)cc1,–,7.31 µM (active)
COc1ccc(CC(=O)Nc2ccc3c(c2)CCC3)cc1S(=O)(=O)N1CCOCC1,-18.7,–
CCC(C)[C@@H](C(=O)N1CCNCC1)n1cc(CCCCN)nn1 (some centres not stated),-5.37,–
O=C(NCc1cccnc1)C12CC3CC(CC(C3)C1)C2,-20.2,–
Cc1cc(NC(=O)c2ccc(-c3ccc(Cl)cc3)o2)cc(-c2nc3ncccc3o2)c1O,-17.9,–
CCOc1ccc(C(=O)NC(=S)Nc2ccc(N3CCOCC3)c(Cl)c2)cc1[N+](=O)[O-],–,8.2 µM (active)
CC(C)n1cnc2c(Nc3cccc(Cl)c3)nc(N(CCO)CCCO)nc21,–,14.6 µM (active)
COc1ccc(CCNC(=O)Cn2c(=O)n(CC3CCCO3)c(=O)c3ccccc32)cc1OC (configuration not stated),-21.2,–
COc1ccc(-c2cn3nc(N4CCC(C(=O)Nc5cccc(C)c5C)CC4)sc3n2)cc1,–,11.6 µM (active)
COCCCN1C(=O)C(=O)/C(=C(/O)c2ccc(S(=O)(=O)N3CCOCC3)cc2)C1c1ccc(F)cc1 (configuration not stated),17.4,–
